From the supplement of paper PMC6555819

Key:
Assay in all cases: PBM binding z-score (relative to random genomic background probes); higher = stronger binding; sequences stand for … in GC…GCGATTGACAGCGTAGAATGAAGG
[1] = system: RARb homodimer (NR concentration 270 nM)
Procedure, shortened: (§1)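 Binding buffer was PBS pH 7.4 with 2% milk, 0.02% Triton X-100, 1 mM DTT, 0.2 mg/mL BSA and 0.4 mg/ml salmon testes DNA. In it, ligand-free nuclear receptor dimers were incubated 1 h on custom Agilent 4×180K protein-binding microarrays carrying double-stranded probes. Antibodies against each partner (one per run) detected binding, and z-scores were calculated against random background probes after regression normalization of scanned fluorescence.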

[2] = system: RARg:RXRa (NR concentration 270 nM, RXRa partner concentration 90 nM)
Procedure, shortened: as §1

[3] = system: RARg homodimer (NR concentration 270 nM)
Procedure, shortened: as §1

[4] = system: RXRa DBDmut IVT, anti-RXR (DBD mutation: RXRa K156A/R161A, NR concentration 90 nM)
Procedure, shortened: as §1

[5] = system: RXRa homodimer (NR concentration 180 nM)
Procedure, shortened: as §1

[6] = system: THRa:RXRa (NR concentration 90 nM, RXRa partner concentration 90 nM)
Procedure, shortened: as §1

[7] = system: THRa homodimer (NR concentration 90 nM)
Procedure, shortened: as §1

[8] = system: VDR:RXRa (NR concentration 270 nM, RXRa partner concentration 90 nM)
Procedure, shortened: as §1

[9] = system: VDR homodimer (NR concentration 270 nM)
Procedure, shortened: as §1

Sequence	PBM binding z-score [1]	PBM binding z-score [2]	PBM binding z-score [3]	PBM binding z-score [4]	PBM binding z-score [5]	PBM binding z-score [6]	PBM binding z-score [7]	PBM binding z-score [8]	PBM binding z-score [9]
ATACCAAGGTGATCGTGAGGACGTTGATACTAAC	0.51	0.635	0.393	-0.27	0.264	2.96	1.97	0.664	0.714
CATCCAGGGTCAGCTAGGCCAGAGTAGGGACGGC	3.29	4.74	4.96	1.35	4.41	3.18	1.34	3.97	1.51
CCAGACATGTGAGAAGGTAACTCAGCCTCGATTA	0.158	-0.0792	0.231	0.753	0.09	-0.0389	0.447	-0.439	0.382
TCGAGTAGGTTACCAATCGGGCATTCAGCTTTCT	0.187	1.32	0.199	-0.0305	0.304	-0.223	-1.47	-0.344	-1.01
AGTTACGGGTCAACGAGGTTATAGCACGCGTATA	3.88	5.45	5.57	2.14	6.14	3.97	1.18	7.65	3.49
TAGCCTAGGTCAATCAGGGGCCAGTATAGAAAGC	3.1	5.75	4.13	0.358	2.51	3.22	0.496	2.32	0.332
AGAATGAGGTTAAGGTCAGGGAAACAGAATACAT	4.1	4.97	4.67	1.43	4.93	4.39	4.62	3.82	2.36
TTACCAAGCTGAAAGGTCGTTGATGCACGCCTTG	1.45	1.06	0.528	-0.0422	2.04	0.936	-0.608	1.07	0.539
ATACCAAGGTGATCGTGCGGTCGTTGATACTAAC	0.887	0.886	0.233	-0.0167	0.159	1.23	0.424	0.18	0.302
AAACCAAGGTGATCGTGAGGTCGTTGATACTAAC	1.41	2.02	0.373	0.896	1.55	3.5	2.46	3.21	2.81
GCAGACAGGTGAAACGCAGGTAACTCTGGGTGGC	-0.101	0.724	0.0252	-0.652	0.337	0.963	-0.802	-0.545	-0.811
TAGCCTAGGTCATGGGGCCAGTATAGTACGCATC	3.29	4.5	4.7	0.621	3.6	3.49	1.43	2.69	1.05
ATCTCTAGGTAGCCAAGTTCAGTGAATGCCGAAC	0.866	0.375	0.381	0.591	0.0776	0.48	0.337	2.24	2.15
CATAGCAGGCCAGGGTCACTCAAGCATTTCGCTT	3.09	3.13	2.89	0.718	3.61	3.07	1.43	2.92	1.81
ATATGTAGGTTAGTTGGGGTCATTCAGACTAGGC	3.96	4.34	2.99	2.64	6.03	5.13	3.99	6.27	5.97
CAAGCTAGGTCACAGAGGTCAAAGTCCGTGCGTA	5.82	7.64	8.36	3.42	8.42	4.64	2.65	8.14	7.28
TGAATGAGGTTATAAGATCAGAGAACGTTGCAAA	-0.136	1.39	0.985	0.35	1.74	1.55	-0.514	0.965	0.234
CCAGACAGGTGAAAAGTAACTCAGTCTGGTACGC	-0.15	0.316	0.402	0.15	0.307	-0.0735	-0.599	0.113	-0.225
TCATATAGGTAAAAGGTAAAAGTCGGTGTGGTAA	0.553	0.857	0.169	1.88	1.94	0.886	0.222	1.33	0.494
CCTGCTAGGTCAATGCTCAGCTAAAGCAGCTCGC	2.37	3.14	4.3	1.92	1.47	1.97	0.173	0.598	-0.26
ATCTCTAGGTAACGTTCAGTGAAAGATCGATAGA	0.194	0.535	0.638	0.201	0.277	0.969	0.455	0.101	-0.197
TGAATTAGGTTAAAGATCAGGGAACGTGGCGTCG	-0.0287	0.954	0.891	-0.199	1.58	0.806	0.0277	0.374	0.326
CCAGACAGGTGCAAGGTAACTCAGTCTGGTACGC	-0.106	-0.306	-0.108	0.584	0.00435	0.379	0.244	-0.136	0.489
ATATGTAGGTTAGCTGGGGACATTCAGACTAGGC	1.29	0.981	1.34	0.879	0.737	4.93	2.11	2.39	1.3
GCTGCTAGGTCAGGTTGGTGAGCTAACGGGTACG	2.33	2.37	3.34	0.361	1.05	1.76	0.218	0.141	0.0347
TTACCAAGGTGAAGGTCGTTTATCCCTCTGTAGA	1.99	1.2	1.11	0.869	1.49	2.5	1.18	1.66	1.61
